Pf growth 48h: P. falciparum growth inhibition at 48 hours (one generation) | P. falciparum luciferase growth in erythrocytes, 48 h | Potency, µM (top dose mostly 28.7 µM), usual class: inhibitors | hit rate 5.9% among 310,000 | AID 504832
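Here the parasites carry a stable luciferase gene and grow inside erythrocytes in Albumax-based RPMI medium with compound for one erythrocytic cycle. Activity is scored as loss of luminescent signal.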
Sm TGR inh: S. mansoni TGR enzyme inhibition | Q962Y6 | AID 485364 | Potency, µM (top dose mostly 114 µM), most hits filed as inhibitors | purified TGR, DTNB reduction, TNB absorbance 405 nm | hit rate 3% among 360,000; further: nearly all actives have a fitted effect of over 60% in size
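Kinetic colorimetric format: TGR-catalysed, NADPH-driven DTNB reduction monitored via TNB absorbance. Enzyme dispensed at 20 nM; compound exposure 15 min at room temperature before reaction start.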
Pf growth 96h: P. falciparum growth inhibition at 96 hour, primary screen for plastid delayed-death inhibitors | hit rate 6.9% among 320,000 | P. falciparum luciferase reporter growth, 96 h | Potency, µM (titrated, usually from 28.7 µM), hits mostly inhibitors | AID 504834
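P. falciparum expressing integrated firefly luciferase, in erythrocytes at 2% hematocrit, 0.05% parasitemia, incubated with compounds 96 h at 37 C, 5% CO2. Growth inhibition read as loss of luminescence; two-generation exposure targets delayed-death apicoplast inhibitors.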
SARS PLpro yeast: inhibitors of SARS-CoV papain-like protease in yeast | Potency, µM (titrated, usually from 32.9 µM), actives largely listed as activators | hit rate 0.19% among 330,000 | S. cerevisiae expressing SARS-CoV PLpro, growth rescue; calls by dose curve; further: nearly all actives have a fitted effect of over 55% in size
Of the large screens only hits and unclear results are named; the others gave an inactive call. Hits are enriched below; roughly 12% of the tested compounds scored in any of these assays. Unless noted, the call rests on the fitted dose curve; in most records, active means well fitted curve in the direction sought with a large enough effect; inconclusive means small, poorly fitted or top-dose-only effect, or another doubt; inactive means no such curve, though single readings can be large; an effect the other way counts as inactive or inconclusive.

CCOC(=O)n1c(SCC(N)=O)nc2ccccc21	Pf growth 96h inconclusive
CC(C)(C)c1cc(=O)n(-c2ccccc2)[nH]1	Pf growth 48h inconclusive, Pf growth 96h 10µM
COc1ccc(C(=O)NCCc2ccc(C)cc2)cc1OC1CCN(C(C)=O)CC1	none
COCCNC(=O)C(c1ccc(Cl)cc1)N(Cc1ccco1)C(=O)CCC(=O)Nc1ccccn1 (stereo not drawn)	Pf growth 96h 13.1µM
Cc1cc(C)c2c(n1)SCCN2C(=O)Nc1ccc(C(=O)Nc2ccc(C(C)C)cc2)cc1	none (no result: Pf growth 48h, Pf growth 96h, SARS PLpro yeast)
CC(N)CCCC(C)(C)O (stereo not drawn)	none (no result: Sm TGR inh, SARS PLpro yeast)
O=c1cc(-c2ccccc2)[nH]c2ccccc12	Pf growth 48h 1.5µM
COc1ccccc1C(=O)COC(=O)Cc1n[nH]c(=O)c2ccccc12	none
Cc1ccc(CNC(=O)CN(C(=O)C2(C)CC(=O)N=C3C=CC=CN32)c2cc(C)ccc2C)cc1 (stereo not drawn)	none
Cc1cccc(CNC(=O)c2ccc3oc(=O)n(Cc4ccccc4)c3c2)c1	none (no result: Pf growth 48h, Pf growth 96h, SARS PLpro yeast)
O=S(=O)(NCc1nc2cccnc2n1Cc1ccc(F)cc1)c1ccc2c(c1)CCCC2	none (no result: Pf growth 48h, Pf growth 96h, SARS PLpro yeast)
CN(C)CCCNCC(=O)Nc1ccc(Cl)cc1C(=O)c1ccccc1	Pf growth 48h 3.7µM
CC(C)(C)c1ccc(S(=O)(=O)N2CCN(Cc3noc(CCC(=O)N4CCCCC4)n3)CC2)cc1	none (no result: Pf growth 48h, Pf growth 96h, SARS PLpro yeast)
O=C(c1ccco1)N1CCN(S(=O)(=O)c2ccc(Br)s2)CC1	Sm TGR inh 11µM (no result: Pf growth 96h)
O=c1c2ccccc2sn1-c1ccc(S(=O)(=O)N2CCCC2)cc1	Pf growth 48h inconclusive, Sm TGR inh inconclusive
Nc1cc2nc3ccccc3oc-2cc1=O	Pf growth 48h 4.65µM, Sm TGR inh 15.8µM, Pf growth 96h 4.65µM
COc1ccc(CN(C(=O)c2ccco2)c2ccc(Br)cc2)cc1OC	Pf growth 48h inconclusive
CC1Cc2cc(S(=O)(=O)N3CCN(c4ccccc4F)CC3)ccc2N1C(=O)C1CC1 (stereo not drawn)	Pf growth 96h inconclusive
CCC(C(=O)Nc1sc(C(N)=O)c(C)c1C(=O)OC)c1ccccc1 (stereo not drawn)	Pf growth 96h inconclusive
CCOC(=O)C1=CN(Cc2ccco2)S(=O)(=O)N(C)C1c1ccc(F)c(Cl)c1 (stereo not drawn)	none (no result: Pf growth 48h, Sm TGR inh, Pf growth 96h)
Cc1ccc(NC(=O)C(NC2CCCC2)c2ccccc2)cc1Cl (stereo not drawn)	Pf growth 48h 13.1µM, Pf growth 96h 11.7µM
CC1(C)CC(=O)C2=C(C1)N1C(=C(C#N)C2c2ccccc2Cl)N=C(N)c2ccccc21 (stereo not drawn)	Pf growth 48h 13.1µM
COc1ccc(S(=O)(=O)Cc2ccc(C(=O)N3CCN(c4cc(Cl)ccc4C)CC3)o2)cc1	Pf growth 96h 13.1µM (no result: Pf growth 48h)
COc1ccc(S(=O)(=O)N2CCN(CC(=O)Nc3cc(C(F)(F)F)ccc3Cl)CC2)cc1	Pf growth 48h 4.65µM
O=C(NCc1ccncc1)c1cccc(S(=O)(=O)N2CCc3ccccc32)c1	Pf growth 48h inconclusive, Sm TGR inh 28µM, Pf growth 96h inconclusive
N#Cc1c(N)nc2c(c1-c1cccc(O)c1)CCCCCC2	SARS PLpro yeast inconclusive
Cc1cc(C(=O)COC(=O)Cc2n[nH]c(=O)c3ccccc23)c(C)n1-c1ccc2c(c1)OCO2	Pf growth 48h 6.6µM, Pf growth 96h inconclusive
CCCS(=O)(=O)c1nc(S(=O)(=O)c2ccc(C)cc2)c(N2CCN(C)CC2)s1	none
C#CCOc1ccc(Br)cc1C(c1c(C)[nH][nH]c1=O)c1c(C)[nH][nH]c1=O	Sm TGR inh 45µM
CC(C)Cc1nc2oc3c(NCc4cccnc4)ncnc3c2c2c1CCC2	Pf growth 48h inconclusive, Pf growth 96h inconclusive
CCCCn1c(=O)nc2n(-c3ccc(Cl)cc3)c3ccccc3cc-2c1=O	none
O=C(NCC(c1ccc(F)cc1)N1CCOCC1)c1nn(-c2ccccc2)c(=O)c2ccccc12 (stereo not drawn)	Pf growth 48h 9.3µM, Pf growth 96h inconclusive
FC(F)(F)C(Oc1nc(NC2CCCCC2)nc(N2CCOCC2)n1)C(F)(F)F	Pf growth 48h 12µM, Pf growth 96h inconclusive
O=c1[nH]c2ccccc2cc1CN(Cc1cccnc1)S(=O)(=O)c1ccc([N+](=O)[O-])cc1	Pf growth 48h inconclusive, Pf growth 96h 4.65µM
Cc1cccc(Cn2c(=O)n(CCCC(=O)NCc3ccccc3Cl)c(=O)c3ccccc32)c1	none (no result: Pf growth 48h, Pf growth 96h, SARS PLpro yeast)
COc1ccc(-c2nnc(NC(=O)c3ccc(S(=O)(=O)N4COCC4(C)C)cc3)o2)cc1	Pf growth 48h 12µM
COc1ccccc1NC(=O)C1C2C=CC(O2)C1C(=O)O (stereo not drawn)	Sm TGR inh 40µM, Pf growth 96h inconclusive
CC1(C)CC(=O)C2=C(C1)N1C(=C(C#N)C2c2ccc(Cl)cc2)N=C(N)c2ccccc21 (stereo not drawn)	Pf growth 48h inconclusive, Pf growth 96h 13.1µM
CC1=C(n2nnc3ccccc32)C(c2ccccc2)C(C#N)=C(N)O1 (stereo not drawn)	Sm TGR inh 35µM (no result: Pf growth 96h)
CCOc1cc(CNCCSc2nnnn2-c2ccccc2)cc(Cl)c1OC	none (no result: Pf growth 48h, Pf growth 96h, SARS PLpro yeast)
Cc1ccc(Cn2ccc(NC(=O)c3cc(-c4cccs4)on3)n2)cc1	Pf growth 48h 10µM, Pf growth 96h inconclusive
CN(C)C(=O)COc1ccc2c3c(c(=O)oc2c1)CCCC3	Pf growth 96h 9.3µM
CCOc1ccc(N2C(=O)C(Cl)=C(Nc3ccccc3O)C2=O)cc1	Sm TGR inh 18µM (no result: Pf growth 48h)
COc1ccc(C(C)=O)cc1COC(=O)Cc1n[nH]c(=O)c2ccccc12	Pf growth 48h inconclusive, Sm TGR inh 18µM, Pf growth 96h inconclusive
O=C(c1cc2ccccc2oc1=O)N(Cc1ccccc1F)C1CCS(=O)(=O)C1 (stereo not drawn)	Pf growth 96h 5.2µM
CCn1c(SCc2ccccc2)nnc1-c1cccs1	Pf growth 48h 9.3µM, Pf growth 96h inconclusive
O=C(Nc1ccc(F)cc1)Nc1ccc2c(c1)CCC2	none
Cc1ccc(NC(=O)c2nn(C34CC5CC(CC(C5)C3)C4)cc2[N+](=O)[O-])cc1	Pf growth 48h inconclusive, Pf growth 96h 1.5µM
CN(C)S(=O)(=O)N1CCN(CC(=O)Nc2ccc(Br)cc2)CC1	Pf growth 96h 5.22µM

Assay outcomes (PubChem)
